Experimental data as given in PubChem BioAssay AID1347165 (National Center for Advancing Translational Sciences (NCATS), 2019).
About 5,700 (2.6%) of roughly 220,000 compounds were called active. Not shown: some 18% with an inconclusive outcome. For the sample, actives were picked, then their nearest neighbours and some compounds at random. Values without a mark were called inactive. Calls follow the shape of the dose curve; as a rule, active = well fitted inhibition curve with a large enough effect; inconclusive = small, poorly fitted or top-dose-only effect; inactive = no such curve, though single readings can be large or run the other way.

target: Lysine-specific demethylase 5B (Homo sapiens) (UniProt Q9UGL1); test: Primary screen for KDM5B Histone Demethylases FDH-coupled qHTS; conditions: FDH-coupled NADH fluorescence (FDH is formaldehyde dehydrogenase); series mostly up to 57.7 µM; activity change, negative = inhibition: at the top concentration; also: nearly all actives have a fitted effect of over 70% in size; as to activity change, negative = inhibition: 0% is about no effect
Summary of the method: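 Coupled FDH/NAD⁺ fluorescence readout. KDM5BΔAP 200 nM final; compound titration, 10 min RT preincubation; substrate mix 12.5 µM H3K4me3, 25 µM 2-OG, 50 µM Fe(II), 100 µM ascorbate, 0.25 mM NAD⁺, 0.25 U/mL FDH; ΔRFU over 30 min.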
Potency is read from the fitted curve at half-maximal effect.

Lysine-specific demethylase 5B (Homo sapiens), sequence (Q9UGL1 whole entry, looked up): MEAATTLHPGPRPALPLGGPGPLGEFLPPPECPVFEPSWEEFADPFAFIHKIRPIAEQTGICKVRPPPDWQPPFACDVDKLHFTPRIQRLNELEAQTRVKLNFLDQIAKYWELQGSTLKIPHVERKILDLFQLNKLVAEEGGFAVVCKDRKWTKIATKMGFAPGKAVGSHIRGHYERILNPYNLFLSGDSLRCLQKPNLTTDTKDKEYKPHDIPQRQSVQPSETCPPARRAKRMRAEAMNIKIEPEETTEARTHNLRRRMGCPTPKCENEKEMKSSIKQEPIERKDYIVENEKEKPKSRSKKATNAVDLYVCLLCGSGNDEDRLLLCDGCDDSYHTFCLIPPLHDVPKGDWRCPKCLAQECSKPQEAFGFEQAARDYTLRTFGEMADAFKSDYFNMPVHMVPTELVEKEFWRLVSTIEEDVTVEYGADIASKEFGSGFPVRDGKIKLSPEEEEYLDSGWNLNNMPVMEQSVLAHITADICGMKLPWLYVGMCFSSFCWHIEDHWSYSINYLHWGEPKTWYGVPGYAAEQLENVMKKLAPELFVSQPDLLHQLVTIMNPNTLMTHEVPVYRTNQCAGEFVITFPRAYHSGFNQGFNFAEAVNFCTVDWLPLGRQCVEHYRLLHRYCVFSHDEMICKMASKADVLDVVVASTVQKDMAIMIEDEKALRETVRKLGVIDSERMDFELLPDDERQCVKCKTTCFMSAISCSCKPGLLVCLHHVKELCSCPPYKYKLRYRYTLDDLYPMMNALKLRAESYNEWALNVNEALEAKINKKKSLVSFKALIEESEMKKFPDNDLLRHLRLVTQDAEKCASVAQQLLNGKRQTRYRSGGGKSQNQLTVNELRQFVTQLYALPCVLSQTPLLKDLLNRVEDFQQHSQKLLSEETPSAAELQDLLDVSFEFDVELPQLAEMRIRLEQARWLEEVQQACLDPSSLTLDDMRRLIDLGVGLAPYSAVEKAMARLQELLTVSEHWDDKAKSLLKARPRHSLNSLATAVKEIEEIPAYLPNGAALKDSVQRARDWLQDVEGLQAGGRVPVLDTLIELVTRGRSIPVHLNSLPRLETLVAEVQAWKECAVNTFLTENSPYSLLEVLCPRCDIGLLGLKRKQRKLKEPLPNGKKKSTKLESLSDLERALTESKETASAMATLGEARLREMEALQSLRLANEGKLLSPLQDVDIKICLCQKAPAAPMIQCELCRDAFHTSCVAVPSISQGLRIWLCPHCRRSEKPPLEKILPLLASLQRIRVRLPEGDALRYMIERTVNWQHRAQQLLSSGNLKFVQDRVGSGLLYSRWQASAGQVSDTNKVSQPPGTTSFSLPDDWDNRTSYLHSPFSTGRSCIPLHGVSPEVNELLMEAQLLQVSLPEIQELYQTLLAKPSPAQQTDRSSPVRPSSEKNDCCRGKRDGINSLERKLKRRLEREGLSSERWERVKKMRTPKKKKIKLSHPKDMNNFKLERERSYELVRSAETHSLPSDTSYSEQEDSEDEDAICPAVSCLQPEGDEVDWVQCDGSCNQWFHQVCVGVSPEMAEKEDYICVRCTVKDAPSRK

Row | Structure (SMILES) | activity change, negative = inhibition | Potency
1 | Cc1ccc(-c2nc(C3CC(=O)N(c4ccc(Cl)cc4)C3)no2)cc1C (stereo unspecified) | -7.68% | 
2 | C=CCNC(=O)N1CC[C@@H](CC(=O)O)[C@@H](CC2=NCCc3ccc(C)cc32)C1 | -15.8% [at 86.2 µM] | 
3 | CCc1cccc2c(C(=O)C(Nc3cccc(CO)c3)c3ccccc3)c[nH]c12 (stereo unspecified) | -20.6% | 
4 | O=C(C1NCCc2[nH]cnc21)N1CCc2nnc(-c3ccccc3)n2CC1 (stereo unspecified) | -24.4% | 
5 | CNS(=O)(=O)c1ccc(NC(=O)Nc2ccc3c(c2)OCO3)cc1 | 5.61% | 
6 | O=C(N/N=C/c1ccccc1Cl)c1ccc(Cl)s1 | -3.13% | 
7 | CC(C)CNC(=O)NCC1Cn2cccc2C(=O)N1Cc1ccccc1 (stereo unspecified) | -2.01% | 
8 | CCN(CC)C(=O)[C@@H](C)C1CC[C@@]2(C)Cc3sc(N)nc3[C@@H](C)[C@@H]2[C@H]1O (stereo partly specified) | -5.26% [at 86.2 µM] | 
9 | O=C(Cn1cnc2c(Cl)cc(Cl)cc2c1=O)N(C1CCCC1)C1CCS(=O)(=O)C1 (stereo unspecified) | 11.5% | 
10 | COc1ccc(-c2cc3nc4c(c(=O)n3[nH]2)CCN(C(=O)c2ccccc2C)C4)cc1 |  | 20 µM (active)
11 | C#Cc1cccc(NS(=O)(=O)c2ccc(OC)c3ncccc23)c1 | -10.4% | 
12 | Oc1ccc(-c2ccc(-c3nc(CCc4ccccc4)no3)cn2)cc1 |  | 25.1 µM (active)
13 | CNC(=O)[C@@H](Cc1ccccc1)N1CCC[C@H]1C(=O)N1CCC1 |  | 28.2 µM (active)
14 | O=C(NCCc1ccc(Cl)cc1)c1ccc2nccn2c1 |  | 112 µM (active)
15 | CC(C)(C)c1ccc(N2C(=O)[C@@H]3C[C@@H](NC(=O)[C@@H](O)c4ccccc4)CCN3C2=O)cc1 | 1.01% | 
16 | CCOc1ccccc1CN1CCC2(CCN(C(=O)c3cccc(Cl)c3)CC2)Oc2ccccc21 |  | 25.1 µM (active)
17 | CCCn1c(CN2CCCCC2)nc2cc(NC(=O)c3cc(OC)c(OC)c(OC)c3)ccc21 | 5.88% | 
18 | CC1CNC(C)(C)C(O)C1 (stereo unspecified) | 22.2% | 
19 | Cc1cc(C)n(CC(=O)N2CCCC3(C2)Nc2cccnc2NC3=NC2CCCC2)n1 (stereo unspecified) |  | 28.2 µM (active)
20 | Brc1ccc(-c2noc(-c3ccccc3)n2)o1 | -21.5% | 
21 | O=C(c1cccc(C(F)(F)F)c1)N1CCC2(CC1)CC(O)CCO2 (stereo unspecified) | 25.6% | 
22 | O=C(NCC1CC1)c1ccc(F)cc1 | 17.1% | 

Row | Structure (SMILES) | activity change, negative = inhibition | Potency
23 | COc1ccc(OC2CCN(C(C)=O)CC2)c(C(=O)N(C)Cc2ccc3nccnc3c2)c1 | -11.7% | 
24 | CCOc1ccc(/C=C2/Cc3c(O)cccc3C2=O)cc1 | 11.1% | 
25 | CN(C)CCN(Cc1ccc(Cl)cc1)C(=O)c1ccncc1 | -6.95% | 
26 | CCN1CCN(C(=O)Cn2nc(C)c3sc(-c4ccccc4)nc3c2=O)CC1 |  | 22.4 µM (active)
27 | O=C(c1cc(-c2ccc(O)cc2)on1)N1CCOCC1 | -11% | 
28 | O=C(Nc1cc(F)ccc1F)N1CCC2(CC1)Oc1ccccc1C(=O)N2Cc1ccccc1F | -2.84% | 
29 | COc1cccc(-c2nc(COc3ccccc3C#N)cs2)c1 | -29% | 
30 | Cn1nc(CC(=O)Nc2cccc(Cl)c2)c2ccccc2c1=O | -6.18% | 
31 | CN(c1ccccc1)c1cc(=O)c2ccnc(NC3CCOCC3)c2o1 | -2.58% [at 86.2 µM] | 
32 | O=c1cc(-c2cccnc2)oc2c(-c3ccccc3O)nccc12 | -14.1% [at 86.2 µM] | 
33 | Cn1c(=O)c2c(nc(NCc3cccs3)n2Cc2ccc(F)cc2)n(C)c1=O | 12.8% | 
34 | COc1ccccc1-c1cc(C(=O)N(C)C)nc2c1cnn2C |  | 89.1 µM (active)
35 | Cc1[nH]c2ccccc2c1C(=O)COc1ccc(C(N)=O)cc1 | 13.8% | 
36 | COc1ccc(NC(=O)C2CCCN(Cc3nc(-c4ccc(OC)c(OC)c4)no3)C2)cc1OC (stereo unspecified) | 13.9% | 
37 | CCOC(=O)C(C)Oc1cccn2c(=O)c(-c3cc(C)n(-c4cccc(F)c4)n3)c(C)nc12 (stereo unspecified) |  | 25.1 µM (active)
38 | COc1c(CNCc2cccnc2N2CCOCC2)c(C)nn1C | -5.58% | 
39 | CN1[C@@H](CCC(=O)N2CCN(c3ccccc3)CC2)CNC(=O)[C@H]2NCC[C@H]21 | 1.01% [at 86.2 µM] | 
40 | CNC(=O)C(C)(C)N1CCC[C@H]1C(=O)N(C)Cc1ccccc1 | 10.2% [at 86.2 µM] | 
41 | CCOc1ccc(CC(=O)N[C@@H]2CN(c3ncccn3)C[C@H]2CN(C)C)cc1 |  | 25.1 µM (active)
42 | COc1ccc(Nc2ccccc2)cc1 | -15% | 
43 | O=C(COc1ccccc1)N1CC2(C1)CN(Cc1ccc(Cl)cc1)C(=O)O2 | -3.94% [at 86.2 µM] | 
44 | COC(=O)COc1cccn2c(=O)c(-c3cc(C)n(-c4ccc(C)cc4C)n3)c(C)nc12 |  | 28.2 µM (active)

Row | Structure (SMILES) | activity change, negative = inhibition | Potency
45 | O=C(CSc1ncccn1)c1ccc(F)cc1 | -6.11% | 
46 | COc1cc(NC(=O)CSc2nnc3ccc(-c4ccncc4)nn23)cc(OC)c1 | -1.83% | 
47 | O=C(CSc1nc(-c2cccc(F)c2)[nH]c1-c1ccccc1)Nc1ccc2c(c1)OCO2 | 20.7% | 
48 | COc1ccc(-c2onc(C)c2C(=O)NCc2ccc3c(c2)OCO3)cc1 | -8.26% | 
49 | c1ccc(CNCc2cccc3ccccc23)cc1 | -14.2% | 
50 | C/C(=N/NC(=S)NCc1ccccc1)c1cccc(C(F)(F)F)c1 | -5.68% | 
51 | CC1(C)CC(=O)C2=C(C1)OC(N)=C(C#N)C2c1ccc(C(F)(F)F)cc1 (stereo unspecified) | 19.7% | 
52 | O=C(Cn1c(=O)c2c(ncn2C2CCCC2)n(Cc2ccccc2)c1=O)NC1CCS(=O)(=O)C1 (stereo unspecified) | 7.86% | 
53 | O=C(NCc1ccc2c(c1)OCO2)c1noc(-c2ccc(F)cc2)n1 | 7.84% | 
54 | CCc1nc2nc3c(cn2n1)C(=O)CC(c1ccc(Cl)cc1)C3 (stereo unspecified) | -0.51% | 
55 | CCOc1ccccc1C(=O)N[C@@H]1CN(c2ncccn2)C[C@H]1CO |  | 22.4 µM (active)
56 | O=C1NC(C(=O)NCc2ccccn2)Cn2cccc21 (stereo unspecified) | -25.1% | 
57 | COc1ccc(CNC(=O)c2noc(-c3ccc(F)cc3)n2)cc1 | -17.9% | 
58 | Cc1cc(Nc2cccc(Cl)c2)n2nc(Cc3ccccc3)nc2n1 | -9.46% | 
59 | COc1ccccc1C(=O)N1CCN(c2cc(C(F)(F)F)ncn2)CC1 | -12.6% | 
60 | COc1nc2nc(CCc3ccccc3)n(C)c2cc1-c1cncnc1 | -15.5% [at 86.2 µM] | 
61 | N#Cc1cccc(C2CCN(C(=O)C3CCN(C(=O)C4CC4)CC3)CC2)c1 | -1.85% | 
62 | O=C(O)CC/C(=C/c1cccc(Oc2ccc(Cl)cc2)c1)c1nc2ccccc2s1 | 344% | 
63 | COc1cccc(S(=O)(=O)NCc2ccc(C(=O)NCc3ccccn3)cc2)c1 | -7.31% | 
64 | N#CCc1ccc(OCC(O)Cn2cnc3ccc(Cl)cc3c2=O)cc1 (stereo unspecified) | 4.38% | 
65 | COc1ccc(C2=NOC(C(=O)Nc3cc(C)nn3-c3ccccc3)C2)cc1 (stereo unspecified) | 6.85% | 
66 | N#CCCNC(=O)CSc1nc(C2CC2)nc2ccccc12 | -14.8% | 
